Data taken from PubChem BioAssay.
Activity calls are given as the source filed them.

Test: budding yeast growth changes without added modifier – OD600, strain BY4716, 24 h, basal condition, primary screen (AID 1173)
Conditions: S. cerevisiae BY4716 growth, OD600, 24 h; higher = more signal, called active from +8 up or from −8 down

z-score, active:
CC(C)Cc1ccc(CN2CC[C@@H](NC(=O)Nc3ccccc3)C2)cc1 -17.3, C=CC1c2cc(O)c(OC)cc2CCN1Cc1cc2c(cc1Br)OCO2 (stereo unspecified) -12.5

z-score, inactive:
Cc1ccc(S[C@]2(C(=O)O)CC(=O)N(Cc3cc(C(F)(F)F)cc(C(F)(F)F)c3)[C@@H]2c2ccc(CO)cc2)cc1 -0.54, O=C1O[C@H](c2ccccc2)[C@H](c2ccccc2)N2[C@H]1[C@@H](C(=O)N1CCN(c3ncccn3)CC1)[C@]1(C(=O)Nc3ccc(C#CC4(O)CCCCCC4)cc31)[C@H]2c1ccc(OCCO)cc1 1.82, COC(=O)C(CC#Cc1ccc2c(c1)[C@]1(C(=O)N2)[C@H](c2ccccc2OCCO)N2[C@H](c3ccccc3)[C@H](c3ccccc3)OC(=O)[C@H]2[C@@H]1C(=O)NC[C@H](O)c1ccccc1)C(=O)OC 1.61, Cc1ccccc1C(O)C1C=CC2C(=O)N(C)C(=O)C2N1N(c1ccccc1)c1ccccc1 (stereo unspecified) 0.0882, CCC[C@@H]1C[C@@]1(CCC)[C@@H](NC(=O)OCc1ccccc1)c1ccc(-c2ccccc2)cc1 -2.75, CN(C)C(=O)C1N=C(c2ccc(OCCCO)cc2)N(c2ccccc2)O1 (stereo unspecified) -1.29, O=C1O[C@H](c2ccccc2)[C@H](c2ccccc2)N2[C@H]1[C@@H](C(=O)O)[C@]1(C(=O)Nc3ccc(C#CC4=CCCCC4)cc31)[C@H]2c1ccc(O)cc1 -1.73, C=CCOC(=O)[C@H]1[C@@H]2C(=O)O[C@@H](c3ccccc3)[C@@H](c3ccccc3)N2[C@@H](c2ccc(OCCOC(=O)[C@H]3C[C@H]4C(=O)N[C@@H](CCCCNC(C)=O)C(=O)N4[C@H]3c3ccc(O)cc3)cc2)[C@]12C(=O)Nc1ccccc12 -1.68, CN1C(=O)C2C=CC(C(O)c3cccc4ccccc34)N(N3CCCCC3)C2C1=O (stereo unspecified) 1.51, C=CCOC(=O)[C@H]1[C@@H]2C(=O)O[C@@H](c3ccccc3)[C@@H](c3ccccc3)N2[C@@H](c2ccc(OCCOC(=O)[C@@H]3C[C@@H]4C(=O)N5CCC[C@H]5C(=O)N4[C@@H]3c3ccc(O)cc3)cc2)[C@]12C(=O)Nc1ccc(I)cc12 1.04, O=C1C2C=CC(C(O)c3ccccc3)N(Nc3ccccc3F)C2C(=O)N1c1ccccc1 (stereo unspecified) -1.64, CN(C)c1ccc(C(O)C2C=CC3C(=O)N(c4ccccc4)C(=O)C3N2Nc2ccc([N+](=O)[O-])cc2)cc1 (stereo unspecified) -0.491, [N-]=[N+]=NCc1ccccc1[C@H]1OC(c2ccc(OCCCO)cc2)=N[C@@]1(CCS(=O)(=O)c1ccccc1)C(=O)N1CCCCC1 0.285, C=CCOC(=O)[C@H]1[C@@H]2C(=O)O[C@@H](c3ccccc3)[C@@H](c3ccccc3)N2[C@@H](c2ccc(OCCOC(=O)[C@@H]3C[C@@H]4C(=O)N[C@@H](CCCCNC(C)=O)C(=O)N4[C@@H]3c3ccc(O)cc3)cc2)[C@]12C(=O)Nc1ccc(I)cc12 1.46, COc1cc2c(cc1OC)CN(C(=O)[C@@H]1[C@H]3C(=O)O[C@H](c4ccccc4)[C@H](c4ccccc4)N3[C@H](c3ccc(OCCO)cc3)[C@@]13C(=O)Nc1ccc(C#CC4(O)CCCCCC4)cc13)CC2 -0.257, C=C(/C(=C/C[C@H](OC(C)=O)c1ccccc1OCCO)c1cc(C(=O)OC)ccc1OC)C(C)C -2.2, CCOC(=O)C[C@H]1[C@H](OC(=O)c2cc3ccccc3oc2=O)[C@@H](NC(=O)c2ccc(-c3ccccc3)cc2)c2cc(OCCCO)ccc2N1C(=O)c1ccc2ccccc2n1 0.753, CN(C)CCCCNC(=O)[C@@H]1C[C@@H]2C(=O)N[C@@H](Cc3ccccc3)C(=O)N2[C@@H]1c1cccc(OCCO)c1 -0.957, COc1ccc([Si](C)(C)[C@@H]2[C@@H](CCO)O[C@]3(C(=O)N(Cc4ccc(N5CCCCC5=O)cc4)c4ccccc43)[C@H]2C)cc1 -0.173, COCCOC(=O)N1C(=O)[C@@]2(c3cc(C#CC4=CCCCC4)ccc31)[C@H](c1ccccc1OCCO)N1[C@H](c3ccccc3)[C@H](c3ccccc3)OC(=O)[C@H]1[C@@H]2C(=O)Nc1nc2ccccc2s1 0.357, CCCCC(=C=CC[C@@H](O)c1ccccc1OCCO)C[C@@H](O)COCc1ccccc1 -0.984, Cc1ccc(S[C@]2(C(=O)NCC(F)(F)F)CC(=O)N(Cc3ccccc3)[C@@H]2c2ccc(CO)cc2I)cc1 -3.93, O=C(NCC(F)(F)F)[C@@H]1c2ccccc2C(=O)N(Cc2cc(F)cc(C(F)(F)F)c2)[C@H]1c1ccc(CO)cc1 -0.359, C=C(CCCC)/C(=C/C[C@@H](OC(=O)c1ccncc1)c1ccccc1OCCO)c1cnc2ccccc2c1 -2.19, [N-]=[N+]=Nc1ccccc1C[C@]1(C(=O)N2CCOCC2)N=C(c2ccc(OCCCO)cc2)O[C@H]1c1ccccc1 -0.576, CCCNC(=O)[C@@H]1c2ccccc2C(=O)N(C(C)C)[C@H]1c1ccc(CO)cc1 0.121, O=C1O[C@H](c2ccccc2)[C@H](c2ccccc2)N2[C@H]1[C@@H](C(=O)Nc1nc3ccccc3s1)[C@]1(C(=O)Nc3ccc(C#CC4(O)CCCCCC4)cc31)[C@H]2c1ccccc1OCCO 1.49, O=C1OCC=C[C@H]2OC34C=CCN(Cn5nnc6ccccc65)C(=O)[C@H]3N(CCCO)C(=O)[C@@H]4[C@@H]12 (stereo partly specified) -0.68, COC(=O)[C@@]1(Cc2ccccc2)[C@H]2c3cc(C(=O)N(C)C)n(Cc4c(CO)[nH]cc(C)c4=O)c3C[C@H]2CN1C(=O)c1ccccc1 1.79, COC(=O)[C@@]1(Cc2ccc(OC)cc2)[C@H]2c3cc(C(=O)N(C)C)n(Cc4ccc(Cl)c(C(F)(F)F)c4)c3C[C@H]2CN1C(=O)c1ccccc1 1.86, C=CCNC(=O)[C@H]1[C@@H]2C(=O)O[C@@H](c3ccccc3)[C@@H](c3ccccc3)N2[C@@H](c2ccc(O)cc2)[C@]12C(=O)N(C(=O)OCCOC)c1ccccc12 0.628, CCCCCCCCCCC(O)C1C=CC2C(=O)N(C)C(=O)C2N1NC(=O)OC(C)(C)C (stereo unspecified) -5.22, NC(N)=NCCCn1cc(CNC(=O)[C@@H](N)Cc2ccccc2)nn1 -0.85, CCOC(=O)C1CCCCN1 (stereo unspecified) 0.466
